{
  "source": "PubChem BioAssay (NCI)",
  "note": "Where “and” joins values, the source holds several entries; their conditions need not be identical. Equal values may be shown once. This is part of a sample that, as a whole, favours compounds with a hit. Of some 83,000 tested, about 20% had one in any assay.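 In brief: 96-well plates, 48 h treatment, single concentration, percent growth endpoint.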 Calls of active or inactive are those of the source. The calls were made as follows: active = growth percent below 10; inactive = the rest.",
  "data": [
    {"tested_on": "MDA-MB-468 breast", "assay": "NCI-60 one-dose screen, 48 h (100 = growth as untreated, 0 = no growth, -100 = all killed)", "details": "10 µM unless noted", "values": [
      {"smiles": "CC(=O)c1cc(C(=O)c2ccc3c(c2)Sc2ccccc2N3)c2cc(C)ccn12", "growth": "-3.41% (active)"},
      {"smiles": "CCCCC[C@@H]1Cc2cc(O)c(C(=O)O)c3c2[C@H](C[C@]2(OC[C@@H](CC(=O)[C@@](C)(CC)C(=O)OC)[C@@H]2C)O3)O1", "growth": "110% (inactive)"},
      {"smiles": "CCNC(=O)Oc1ccc(/C(=C(/C)Cc2ccc(OC)cc2)c2ccc(OCCN(CC)CC)cc2)cc1", "growth": "46.6% (inactive)"},
      {"smiles": "C=C(C)[C@@H]1CC[C@]2(COC(=O)c3ccccc3C(=O)O)CC[C@]3(C)[C@H](CC[C@@H]4[C@@]5(C)CC[C@H](OC(=O)c6ccccc6C(=O)O)C(C)(C)[C@@H]5CC[C@]43C)[C@@H]12", "growth": "-22.5% [100 µM] (active)"},
      {"smiles": "CN(C)CCNC(=O)c1ccc(-c2nc3ccc4[nH]ncc4c3c3c2C2CCC3C2)cc1", "note": "(stereo not given)", "growth": "16.2% (inactive)"},
      {"smiles": "CN(C)CCOc1nc2c3cccnc3cc(-c3cccc(Cl)c3)c2c2ncccc12", "growth": "2.18% (active)"},
      {"smiles": "O=C(O)c1ccc(S(=O)(=O)O)cc1", "growth": "103% (inactive)"},
      {"smiles": "CC(NC(=O)CCl)c1ccccc1", "note": "(stereo not given)", "growth": "89% (inactive)"},
      {"smiles": "O=C(Nc1ccc(Cl)c([N+](=O)[O-])c1)Nc1nc2ccccc2s1", "growth": "40.6% (inactive)"},
      {"smiles": "CCOC(=O)c1csc(N)n1", "growth": "95.6% (inactive) and 91.5% (inactive)"},
      {"smiles": "O=C1CNC(c2ccccc2)C(c2ccccc2)N1", "note": "(stereo not given)", "growth": "93.1% (inactive)"},
      {"smiles": "O=C1Cc2c(sc3c(F)cccc23)C(c2ccccc2[N+](=O)[O-])N1", "note": "(stereo not given)", "growth": "86.9% (inactive)"},
      {"smiles": "N#Cc1c(-c2ccc(Cl)cc2)nc(SCc2ccc(F)cc2)nc1N1CCNCC1", "growth": "-62.5% (active)"},
      {"smiles": "COc1ccc(C(=S)N2CCN(c3ccccc3Cl)CC2)cc1OC", "growth": "92.1% (inactive)"},
      {"smiles": "Cc1cc2c(-c3nc4ccccn4c3Nc3cccc4ccccc34)c(O)c(O)cc2c(O)c1-c1c(C)cc2c(-c3nc4ccccn4c3Nc3cccc4ccccc34)c(O)c(O)cc2c1O", "growth": "17.4% (inactive)"},
      {"smiles": "COc1ccccc1-c1ccc2nc(NC(=O)Nc3cc(C(F)(F)F)cc(C(F)(F)F)c3)sc2c1", "growth": "-8.23% (active)"},
      {"smiles": "O=c1[nH]c(-c2ccccc2)nc2sc3cc(O)ccc3c12", "growth": "93.7% (inactive)"},
      {"smiles": "O=c1[nH][nH]c(-c2ccc(F)cc2)c1-c1nc2ccccc2s1", "growth": "100% (inactive)"},
      {"smiles": "Cc1ccc(C2C=C(c3ccc(Cl)cc3)N=C3SC=CN32)c(Br)c1", "note": "(stereo not given)", "growth": "69.7% (inactive)"},
      {"smiles": "COc1ccc(C2=CC(c3ccc(Oc4ccnc5cc(Cl)ccc45)c(OC)c3)c3c(nc(OC)[nH]c3=O)N2)cc1", "note": "(stereo not given)", "growth": "61.4% (inactive)"},
      {"smiles": "CSc1nc2ccc(C)cc2cc1/C=N/O", "growth": "101% (inactive)"},
      {"smiles": "COc1ccc(/C=C/c2c(C(=O)/C=C/c3cccs3)c(C)nc3ccccc23)cc1", "growth": "66.9% (inactive)"},
      {"smiles": "O=C1CCCC1[n+]1ccccc1", "note": "(stereo not given)", "growth": "120% (inactive)"},
      {"smiles": "CCOc1ccc(Nc2c3ccccc3nc3ccccc23)cc1", "growth": "102% (inactive) and -9.77% (active)"},
      {"smiles": "CC[C@H](Nc1ncnc(N)c1C(N)=O)c1nc2cccc(NCc3ccc(C(=O)NO)cc3)c2c(=O)n1-c1ccccc1", "growth": "32.2% (inactive)"},
      {"smiles": "Cc1ccc2c(c1)c(Sc1ccc(C(=O)NO)cc1)c1n2CN(C)CC1", "growth": "-19.3% (active)"},
      {"smiles": "CCN(CC)CCCC(C)Nc1cc(O)cc2cccnc12", "note": "(stereo not given)", "growth": "73.9% (inactive)"},
      {"smiles": "C1CCCCNCCC1", "growth": "98.6% (inactive)"},
      {"smiles": "CC(C)=CCC[C@H](C)c1ccc(C)c2c1OCN(CCO)C2", "growth": "82.5% (inactive)"},
      {"smiles": "Cc1cc2c(-c3nc4ccccn4c3NC3CCCCC3)c(O)c(O)cc2c(O)c1-c1c(C)cc2c(-c3nc4ccccn4c3NC3CCCCC3)c(O)c(O)cc2c1O", "growth": "13.9% (inactive)"},
      {"smiles": "COc1ccc(/C=C(/C(=O)N2CCNCC2)c2cc(OC)c(OC)c(OC)c2)cc1O", "growth": "-4.45% (active)"},
      {"smiles": "CCOc1ccc2c(c1)CC[C@@H]1[C@@H]2CC[C@]2(C)[C@@H](O)[C@@H](O)C[C@@H]12", "growth": "87.5% (inactive)"},
      {"smiles": "Cc1cccc(C)c1NC(=S)/N=C\\c1c(O)[nH]c(=O)[nH]c1=O", "growth": "114% (inactive)"},
      {"smiles": "Cc1c(C2=CCCCC2)c2ccccn2c1C(=O)c1cccc(S(=O)(=O)N2CCOCC2)c1", "growth": "51.5% (inactive)"},
      {"smiles": "O=C(CCl)N1c2ccccc2Sc2c1ccc1ccccc21", "growth": "26.4% (inactive)"},
      {"smiles": "CCCCCCCSc1ncnc2[nH]ncc12", "growth": "68.8% (inactive)"},
      {"smiles": "CCCCOc1nc2cc(Cl)ccc2cc1/C=C/c1cc(/C=C/c2cc3ccc(Cl)cc3nc2OCCCC)n(-c2ccccc2)n1", "growth": "92% (inactive)"},
      {"smiles": "CC(C)(C)c1nn(-c2ccccc2)c2c1C(=O)CSC(c1ccc3c(c1)OCO3)N2", "note": "(stereo not given)", "growth": "120% (inactive)"},
      {"smiles": "C=C(C)[C@@H]1CCC=C2CC[C@]3(C)[C@H](CC[C@@H]4[C@@]5(C)CCCNC(C)(C)[C@@H]5CC[C@]43C)[C@H]21", "growth": "-31.5% (active)"},
      {"smiles": "CCN(CCCCCCCCCCN1CC(=O)N(CCCCCCCCCCN(CC)Cc2ccccc2OC)CC1=O)Cc1ccccc1OC", "growth": "-87.8% (active)"}
    ]}
  ]
}
